# In PubChem BioAssay AID1159580 (chemical genetic matrix, 2015):
# Values joined by “and” are separate entries in the source; they are usually repeats but may differ in a detail not shown here. Equal entries are not always repeated. Out of some 5,500 compounds screened, about 2,000 (36%) were called active. Roughly 18% stayed inconclusive and do not appear here. Rule as the data show it: active = normalized growth mostly below about 0.91 (no sharp cut-off); inconclusive = no clear call, values can overlap the other calls; inactive = mostly above about 0.92. The list shows a part of the results. Some structures have more than one record in an assay (separate samples or runs), and their calls can disagree.
# Experiment: chemical genetic growth profiling, strain panel (AID 1159580);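 also: tested at 20 µM; growth read once vehicle control cultures reached saturation at 30 °C; 1 = growth at the plate median or of vehicle wells; lower values mean less growth of the strain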
# Settings: S. cerevisiae deletion strains, growth OD
structure (smiles),measurement,setting,value
Cc1cc2c(C(C)C)c(O)c(O)c(C=O)c2c(O)c1-c1c(C)cc2c(C(C)C)c(O)c(O)c(C=O)c2c1O,normalized growth,"locus YAL013W, strain DEP1, stronger effect = lower value",0.328 (active) and 0.919 (inactive)
same,normalized growth,"locus YAL021C, strain ccr4, stronger effect = lower value",0.423 (active) and 0.368 (active)
same,normalized growth,"locus YAL026C, strain drs2, stronger effect = lower value",0.446 (active) and 0.519 (active)
same,normalized growth,"locus YAL030W, strain snc1, stronger effect = lower value",0.842 (active) and 0.874 (active)
same,normalized growth,"locus YBL061C, strain skt5, stronger effect = lower value",0.762 (active) and 0.747 (active)
same,normalized growth,"locus YBR009C, strain hhf1, stronger effect = lower value",0.779 (active) and 0.854 (active)
same,normalized growth,"locus YBR021W, strain FUR4, stronger effect = lower value",0.953 (inactive) and 0.977 (inactive)
same,normalized growth,"locus YBR023C, strain chs3, stronger effect = lower value",0.715 (active) and 0.692 (active)
same,normalized growth,"locus YBR171W, strain sec66, stronger effect = lower value",0.862 (active) and 0.922 (inactive)
same,normalized growth,"locus YBR229C, strain ROT2, stronger effect = lower value",0.936 (inactive) and 0.948 (inactive)
same,normalized growth,"locus YBR231C, strain swc5, stronger effect = lower value",0.637 (active) and 0.64 (active)
same,normalized growth,"locus YBR279W, strain paf1, stronger effect = lower value",0.778 (active) and 0.751 (active)
same,normalized growth,"locus YCL011C, strain gbp2, stronger effect = lower value",0.819 (active) and 0.854 (active)
same,normalized growth,"locus YCL016C, strain dcc1, stronger effect = lower value",0.842 (active) and 0.831 (active)
same,normalized growth,"locus YCL029C, strain bik1, stronger effect = lower value",0.798 (active) and 0.939 (inactive)
same,normalized growth,"locus YCL061C, strain MRC1, stronger effect = lower value",0.845 (active)
same,normalized growth,"locus YCL069W, strain vba3, stronger effect = lower value",0.813 (active) and 0.879 (active)
same,normalized growth,"locus YCR088W, strain abp1, stronger effect = lower value",0.842 (active) and 0.919 (active)
same,normalized growth,"locus YDL005C, strain med2, stronger effect = lower value",0.971 (inactive)
same,normalized growth,"locus YDL035C, strain GPR1, stronger effect = lower value",0.662 (active) and 0.799 (active)
same,normalized growth,"locus YDL040C, strain nat1, stronger effect = lower value",0.943 (inactive) and 0.953 (inactive)
same,normalized growth,"locus YDL074C, strain BRE1, stronger effect = lower value",0.589 (active) and 0.751 (active)
same,normalized growth,"locus YDL101C, strain DUN1, stronger effect = lower value",0.742 (active) and 0.847 (active)
same,normalized growth,"locus YDL134C, strain PPH21, stronger effect = lower value",0.738 (active) and 0.848 (active)
same,normalized growth,"locus YDL185W, strain tfp1, stronger effect = lower value",0.926 (inactive) and 0.966 (inactive)
same,normalized growth,"locus YDL192W, strain arf1, stronger effect = lower value",0.689 (active) and 0.978 (inactive)
same,normalized growth,"locus YDR001C, strain nth1, stronger effect = lower value",0.881 (active) and 0.925 (inactive)
same,normalized growth,"locus YDR069C, strain doa4, stronger effect = lower value",0.53 (active) and 0.604 (active)
same,normalized growth,"locus YDR101C, strain arx1, stronger effect = lower value",0.849 (active) and 0.943 (inactive)
same,normalized growth,"locus YDR137W, strain rgp1, stronger effect = lower value",0.161 (active) and 0.167 (active)
same,normalized growth,"locus YDR150W, strain NUM1, stronger effect = lower value",0.785 (active) and 0.912 (inactive)
same,normalized growth,"locus YDR159W, strain sac3, stronger effect = lower value",0.653 (active) and 0.717 (active)
same,normalized growth,"locus YDR162C, strain NBP2, stronger effect = lower value",0.342 (active) and 0.819 (active)
same,normalized growth,"locus YDR195W, strain ref2",0.84 (active) and 0.864 (inactive)
same,normalized growth,"locus YDR297W, strain sur2, stronger effect = lower value",0.79 (active) and 0.863 (active)
same,normalized growth,"locus YDR318W, strain mcm21, stronger effect = lower value",0.847 (active) and 0.965 (inactive)
same,normalized growth,"locus YDR334W, strain swr1, stronger effect = lower value",0.477 (active) and 0.674 (active)
same,normalized growth,"locus YDR335W, strain msn5, stronger effect = lower value",0.677 (active) and 0.769 (active)
same,normalized growth,"locus YDR388W, stronger effect = lower value",0.793 (active) and 0.972 (inactive)
same,normalized growth,"locus YDR392W, strain spt3, stronger effect = lower value",0.56 (active) and 0.438 (active)
same,normalized growth,"locus YDR502C, strain sam2, stronger effect = lower value",0.769 (active) and 0.937 (inactive)
same,normalized growth,"locus YEL003W, strain gim4, stronger effect = lower value",0.761 (active) and 0.805 (active)
same,normalized growth,"locus YEL037C, strain rad23, stronger effect = lower value",0.786 (active) and 0.813 (active)
same,normalized growth,"locus YEL061C, strain CIN8 (second series), stronger effect = lower value",0.814 (active) and 0.916 (inactive)
same,normalized growth,"locus YEL061C, strain CIN8, stronger effect = lower value",0.777 (active) and 0.853 (active)
same,normalized growth,"locus YER015W, strain faa2, stronger effect = lower value",0.649 (active) and 0.698 (active)
same,normalized growth,"locus YER016W, strain bim1, stronger effect = lower value",0.849 (active) and 0.883 (active)
same,normalized growth,"locus YER110C, stronger effect = lower value",0.943 (inactive) and 1.02 (inactive)
same,normalized growth,"locus YER111C, strain swi4, stronger effect = lower value",0.456 (active) and 0.668 (active)
same,normalized growth,"locus YER155C, strain BEM2 (second series), stronger effect = lower value",0.674 (active) and 0.758 (active)
same,normalized growth,"locus YER155C, strain BEM2, stronger effect = lower value",0.865 (active) and 0.912 (active)
same,normalized growth,"locus YER167W, strain BCK2, stronger effect = lower value",0.83 (active) and 0.895 (active)
same,normalized growth,"locus YFR010W, strain ubp6, stronger effect = lower value",0.644 (active) and 0.732 (active)
same,normalized growth,"locus YGL078C, strain dbp3, stronger effect = lower value",0.976 (inactive) and 1.01 (inactive)
same,normalized growth,"locus YGL086W, strain mad1, stronger effect = lower value",0.937 (inactive)
same,normalized growth,"locus YGL167C, strain pmr1, stronger effect = lower value",0.868 (active) and 0.833 (active)
same,normalized growth,"locus YGL173C, strain kem1, stronger effect = lower value",0.564 (active) and 0.591 (active)
same,normalized growth,"locus YGL227W, strain vid30, stronger effect = lower value",0.953 (inactive) and 0.989 (inactive)
same,normalized growth,"locus YGL240W, strain doc1, stronger effect = lower value",0.892 (inactive) and 0.952 (inactive)
same,normalized growth,"locus YGL248W, strain PDE1, stronger effect = lower value",0.764 (active) and 0.805 (active)
same,normalized growth,"locus YGL253W, strain hxk2, stronger effect = lower value",0.629 (active) and 0.698 (active)
same,normalized growth,"locus YGR078C, strain PAC10, stronger effect = lower value",0.776 (active)
same,normalized growth,"locus YGR135W, strain pre9, stronger effect = lower value",0.821 (active) and 0.901 (inactive)
same,normalized growth,"locus YGR229C, strain SMI1, stronger effect = lower value",0.126 (active)
same,normalized growth,"locus YGR252W, strain gcn5, stronger effect = lower value",0.806 (inactive) and 0.95 (inactive)
same,normalized growth,"locus YHR013C, strain ard1, stronger effect = lower value",0.651 (active) and 0.608 (active)
same,normalized growth,"locus YHR027C, strain rpn1, stronger effect = lower value",0.56 (active) and 0.593 (active)
same,normalized growth,"locus YHR030C, strain SLT2, stronger effect = lower value",0.64 (active) and 0.992 (inactive) and 0.854 (active)
same,normalized growth,"locus YHR079C, strain IRE1 (second series), stronger effect = lower value",0.841 (active) and 0.953 (inactive)
same,normalized growth,"locus YHR079C, strain IRE1, stronger effect = lower value",1.01 (inactive)
same,normalized growth,"locus YHR094C, strain hxt1, stronger effect = lower value",0.979 (inactive) and 1 (inactive)
same,normalized growth,"locus YHR129C, strain ARP1, stronger effect = lower value",0.731 (active) and 0.811 (active)
same,normalized growth,"locus YHR142W, strain chs7, stronger effect = lower value",0.537 (active) and 0.619 (active)
same,normalized growth,"locus YHR200W, strain rpn10, stronger effect = lower value",0.876 (active) and 0.977 (inactive)
same,normalized growth,"locus YIL066C, strain RNR3, stronger effect = lower value",0.6 (active) and 0.744 (active)
same,normalized growth,"locus YIL073C, strain SPO22, stronger effect = lower value",0.421 (active) and 0.743 (inactive)
same,normalized growth,"locus YIL125W, strain kgd1, stronger effect = lower value",1.05 (inactive) and 0.996 (inactive)
same,normalized growth,"locus YIR030C, strain dcg1, stronger effect = lower value",0.89 (active) and 0.994 (inactive)
same,normalized growth,"locus YJL092W, strain hpr5, stronger effect = lower value",0.799 (active) and 0.852 (active)
same,normalized growth,"locus YJL095W, strain BCK1 (second series), stronger effect = lower value",0.644 (active) and 0.629 (active)
same,normalized growth,"locus YJL095W, strain BCK1, stronger effect = lower value",0.534 (active) and 0.961 (inactive) and 0.744 (active)
same,normalized growth,"locus YJL115W, strain asf1, stronger effect = lower value",0.794 (active) and 0.86 (active)
same,normalized growth,"locus YJL129C, strain trk1, stronger effect = lower value",0.897 (inactive) and 0.937 (inactive)
same,normalized growth,"locus YJL134W, strain LCB3, stronger effect = lower value",0.875 (active) and 0.934 (inactive)
same,normalized growth,"locus YJL154C, strain vps35, stronger effect = lower value",0.857 (active) and 0.853 (active)
same,normalized growth,"locus YJL164C, strain tpk1, stronger effect = lower value",0.774 (active) and 0.762 (active)
same,normalized growth,"locus YJL166W, strain qcr8, stronger effect = lower value",0.75 (active) and 0.82 (active)
same,normalized growth,"locus YJL168C, strain set2, stronger effect = lower value",0.935 (inactive) and 0.981 (inactive)
same,normalized growth,"locus YJL187C, strain SWE1 (second series), stronger effect = lower value",0.553 (active) and 0.71 (active)
same,normalized growth,"locus YJL187C, strain SWE1, stronger effect = lower value",0.804 (active)
same,normalized growth,"locus YJR043C, strain POL32, stronger effect = lower value",0.594 (active) and 0.749 (active)
